# Laboratory results from PubChem BioAssay (Tox21).
# Inconclusive results are not listed. Calls of active or inactive are those of the source. Calls come from the whole dose curve; as a rule, active = well fitted cell-killing curve with a large enough effect in the repeat runs; inconclusive = weak or mixed curves, or effect the other way; inactive = flat fitted curve, though single readings scatter.
# Test: qHTS RealTime-Glo MT Cell Viability Assay in HEK293 cells - 24 hour (AID 1224886)
# Conditions: RealTime-Glo luminescence; series mostly up to 76.8 µM; activity change, negative = cytotoxicity: at the top concentration
# Method in brief: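 Homogeneous bioluminescent viability format in HEK293 cells (600 cells/well). Following 5 h at 37 C/5% CO2, 23 nL compound was pintooled; the signal was measured repeatedly during 40 h incubation.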
# % is set by controls: 0 for no effect and ±100 for the full control effect.
# Note: top concentration of the series differs between compounds; nearly all actives have a fitted effect of over 50% in size.
row,SMILES,"activity change, negative = cytotoxicity"
1,FC(F)(F)c1ccc(Cl)cc1Cl,8.38% (inactive)
2,C[C@H](CCC(=O)O)[C@H]1CC[C@H]2[C@@H]3[C@H](O)C[C@@H]4C[C@H](O)CC[C@]4(C)[C@H]3C[C@H](O)[C@]12C,-1.74% [at 35.3 µM] (inactive)
3,CCCCCCCC[Si](OCC)(OCC)OCC,1.37% (inactive)
4,CC(C)COC(=O)CC(C(=O)OCC(C)C)S(=O)(=O)O (centres undefined),1.57% (inactive)
5,CO[Si](CCCCl)(OC)OC,22% (inactive)

# Test: qHTS RealTime-Glo MT Cell Viability Assay in HEK293 cells - 8 hour (AID 1224887)
# Conditions: RealTime-Glo luminescence; series mostly up to 76.8 µM; activity change, negative = cytotoxicity: at the top concentration
# Method in brief: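 Tox21 screen in HEK293 using RealTime-Glo MT chemistry, with cells and reagent co-dispensed. Luminescence proportional to viable cell number was captured at intervals during 40 h compound exposure at 37 C.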
row,SMILES,"activity change, negative = cytotoxicity"
1,OC(CCN1CCCCC1)(c1ccccc1)c1ccccc1,-3.7% [at 35.3 µM] (inactive)
2,Cc1nc(C)nc(N2C[C@@H](C)N(c3ccnc([C@@H](C)O)n3)[C@@H](C)C2)n1,-1.6% [at 35.3 µM] (inactive)
3,O=C(CN1CCN(Cc2ccc3c(c2)OCO3)CC1)N1c2ccccc2Sc2ccccc21,-10% [at 35.3 µM] (inactive)
4,CCN(CC)C(=O)C1CN2CCc3cc(OC)c(OC)cc3C2CC1OC(C)=O (centres undefined),-1.8% [at 35.3 µM] (inactive)
5,CCCCCCCCCCCCCCCCCCN(C)C,-0.283% [at 35.3 µM] (inactive)
6,O=C(/C=C/c1ccccc1)NCCO,-6.07% [at 35.3 µM] (inactive)
7,FC(F)(F)/C(=N\OCC1OCCO1)c1ccc(Cl)cc1,-4.58% (inactive)
8,Cc1ccccc1OCC1CO1 (centres undefined),-3.88% (inactive)
9,Cc1ncc([N+](=O)[O-])n1CC(O)CCl (centres undefined),3.04% [at 35.3 µM] (inactive)
